# Data as given in the supplement of paper PMC6555819.
# Key:
# Assay in all cases: PBM binding z-score (relative to random genomic background probes); higher = stronger binding; sequences stand for … in GC…GCGATTGACAGCGTAGAATGAAGG
# [1] = system: RARb homodimer (NR concentration 270 nM)
# In short: (§1)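 Random background probes are the reference for binding z-scores. These scores derive from regression-normalized fluorescence on custom Agilent 4×180K protein-binding microarrays incubated 1 h with ligand-free nuclear receptor dimers. Binding was detected with antibodies against each partner (one per run).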
# [2] = system: RARg:RXRa (NR concentration 270 nM, RXRa partner concentration 90 nM)
# In short: as §1
# [3] = system: RARg homodimer (NR concentration 270 nM)
# In short: as §1
# [4] = system: RXRa DBDmut IVT, anti-RXR (DBD mutation: RXRa K156A/R161A, NR concentration 90 nM)
# In short: as §1
# [5] = system: RXRa homodimer (NR concentration 180 nM)
# In short: as §1
# [6] = system: THRa:RXRa (NR concentration 90 nM, RXRa partner concentration 90 nM)
# In short: as §1
# [7] = system: THRa homodimer (NR concentration 90 nM)
# In short: as §1
# [8] = system: VDR:RXRa (NR concentration 270 nM, RXRa partner concentration 90 nM)
# In short: as §1
# [9] = system: VDR homodimer (NR concentration 270 nM)
# In short: as §1
Sequence,PBM binding z-score [1],PBM binding z-score [2],PBM binding z-score [3],PBM binding z-score [4],PBM binding z-score [5],PBM binding z-score [6],PBM binding z-score [7],PBM binding z-score [8],PBM binding z-score [9]
CAAACTAGGTCACGAAAGGTCAAGGTCGAATGAC,6.07,7.93,8.86,2.21,8,5.14,3.71,6.61,4.2
GCGACTGGGGAAAAGCAGGTTACCATAAGGTTGG,0.416,-0.0185,-0.445,-0.805,0.275,1.25,0.0418,-0.273,-0.6
ATCGAAAGGTCGACGACGTGAGTATACACCGTTT,2.21,4.04,3.8,1.3,3.94,1.73,-0.597,2.25,0.228
GATACAGGGTCAGCTAGAGGACAGAGTATGGAAA,3.71,6.86,4.97,1.16,4.03,3.79,1.05,3.75,0.873
TCATATAGGCAAACAGGTGAAAGTCCGTAAGTTA,0.521,0.00145,0.112,1.26,0.527,0.197,0.185,0.719,0.251
ACTAGCAGGCCAAGGCTCACTCAAGATTAGTCCG,-0.234,-0.222,0.0156,-0.206,-0.0748,-0.43,-0.144,-0.781,-0.802
CTCCAAAGGTCGTGCTCAGGTGAGTATACCAAAC,2.74,5.41,4,2.23,5.01,4.15,1.09,3.59,0.905
CCTACTGGGCCATCAGATCATTGATATCAACGTT,-0.087,0.0829,0.48,0.0432,-0.148,-0.114,-0.322,-0.181,0.0449
GCTAGCACGCCATTTGGGTCACTCAATGACGGGC,1.32,0.76,0.779,-0.343,0.832,1.5,0.413,-0.0776,-0.357
TCTCGGTGGACACGAAAGGTCAGAGCTCGACATC,4.36,4.38,4.33,0.665,4.52,2.96,0.543,2.84,0.45
CCTCGAAGGACAACAGGAGGTCAGAGCTGCCAGA,3.42,3.4,3.28,0.237,1.89,2.58,0.731,1.73,0.641
ACAAACAGGTGAGTGAAGGTAACTCAGCTGGACG,0.000775,0.131,0.536,-0.35,0.457,1.5,-0.581,-0.124,-0.41
TCTTGTAGATCAGCAGGTAAAGAAAGCTGGCCAA,-0.48,-0.342,-0.709,0.623,0.124,-0.108,-0.515,-0.142,-0.431
CGAACTAGGTCATCCAGAACAGTGAATACATTGA,2.8,4.03,4.69,2.23,2.89,2.64,1.15,2.56,1.17
TAGCCCAGGTCATTCAGGGGCCAGTATAGAAAGC,3.34,6.39,4.29,2.4,3.39,3.71,1.48,3.65,2
TCTTGTAGATCTACAGGAGGTTAAGAAAGATCGA,-0.0502,0.199,0.133,0.107,0.709,0.534,-0.449,0.41,-0.594
CCTGCTAGGTCACGGTCAGCTAATCTACAGTATG,3.98,5.01,6.09,2.08,4.15,3.35,2.35,2.5,0.444
TGGCCTAGGTCATTGGGCCAGTATAGTACGCATC,2.71,3.81,4.21,0.818,2.68,2.71,0.295,1.87,0.451
GCTACTAGTTGAAAGGGCAACCGAATGATTCTCG,2.01,1.33,1.35,0.375,1.33,0.651,-0.134,0.234,0.214
TAGCCTAGGTCATTCAGGGGCCTGTATAGAAAGC,2.65,4.31,4.02,1.75,2.48,3.54,0.286,2.69,1.04
CTCGAAAGGTCGTGCTCACGTGAGTATACCAAAC,2.82,4.15,3.6,1.95,4.71,2.41,-0.0324,3.23,1.06
TTTCCAAGGTGAGCTGAGGTCGTTGATCCAACTC,1.73,1.51,1.2,0.414,1.59,4.61,2.71,4.12,2.61
CCTTACGGGTCAAGGTTTTAGCACGGGTGGTACG,3.11,4.62,4.4,0.499,5.16,2.51,0.113,2.82,0.742
ATCGCAAGGTCGACGAGGTGAGTATACACCGTTT,1.72,2.58,2.37,1.32,2.26,3.41,1.26,4.11,1.21
CCGACTGGGGCACAAAGGTTACCATACCATCCGG,2.64,2.34,1.92,-0.678,2.52,1.51,0.0239,1.73,0.375
ATCGAAGGGTCGACGAGGTGAGTATACACCGTTT,1.42,2.38,2.29,0.234,2.33,2.86,0.22,4.01,0.636

Sequence,PBM binding z-score [1],PBM binding z-score [2],PBM binding z-score [3],PBM binding z-score [4],PBM binding z-score [5],PBM binding z-score [6],PBM binding z-score [7],PBM binding z-score [8],PBM binding z-score [9]
GCTGCTAGGTCAACAGATGGTCAGCTAAAGCTCG,2.83,4.81,4.85,1.22,2.42,2.56,0.465,1.11,0.00157
ATACCAAGTTGATCGTGAGGTCGTTGATACTAAC,1.39,1.26,0.677,1.34,1.08,2.75,2.33,2.68,3.08
TCATATAGTTAAAAGGTGAAAGTCGGTGTGGTAA,1.92,1.69,0.989,1.66,2.31,1.6,0.712,1.52,0.721
TCATATAGGTAATACAGGTGAAGGTCGGCATCTA,2,1.13,0.974,1.69,1.46,1.31,0.829,1.62,0.817
TGAATGAGGTTATGAGATCAGGGAACGTTGCAAA,0.266,1.6,1.13,0.145,2.19,1.95,0.132,0.987,0.305
CGTCAAAGTTCAACTAAGGTAAGGTAAAGCACGC,3.92,5.8,6.23,4.39,4.88,5.19,1.95,4.17,3.59
TCATATAGGTAAAAGGTGAAATTCGGTGTGGTAA,1.8,1.8,0.738,1.92,3.04,1.77,0.523,1.58,0.37
AGAACGAGGGCAGGCTGAGTTGATAGCAGAGTAG,0.683,0.569,1.17,0.639,0.342,0.523,-0.552,0.431,0.453
TCGACTAGGTTACCAATGGGGCATTCAGCTTTCT,1.02,1.16,0.432,1.07,0.661,0.557,0.42,0.439,-0.0453
ATATGTAGGTTAATGGTCATTCAGGTTGGTTCGC,1.75,1.02,1.11,0.788,1.14,0.905,0.945,1.32,1.34
AGTCAAAGTTCACTAGGTAACCTAAGATTCAGCT,3.75,5.2,5.66,4.32,4.04,2.46,0.759,4.04,4.29
ACTAGCAGGCCAGGTTTGGGTCACTCAAACAAAG,1.92,1.47,0.836,-0.798,0.628,2.11,0.999,0.437,-0.155
CCTAGCGGGCCAATCTGGGTCACTCAAGGCTTGA,2.14,0.91,0.984,-0.4,0.724,3.59,0.327,0.28,-0.159
TGAATGAGGTTATAAGCTCAGGGAACGTTGCAAA,-0.162,1.1,0.731,0.518,1.91,1.67,0.118,0.693,0.00669
CGAACTAGGTCATTGACAAGACAGTGAATAGTAA,2.2,3.71,4.21,1.81,2.68,2.3,0.53,1.89,0.774
CCTATTAGTTTACCATAAGGGCAACCGAAGCTCG,1.96,1.14,1.1,0.915,0.566,2.06,1.39,0.484,1.03
AGAATGAGGTTAAGATCCGGGAAACAGAATACAT,0.774,2.06,1.4,0.76,2.46,2.37,0.603,1.05,0.257
CCAGACAGCTGAAAGGTAACTCAGTCTGGTACGC,-0.175,-0.0986,-0.184,0.0606,0.212,0.0566,-0.51,,-0.0523
TCAGACAGGTGAAGGCAACTCAGGTACGCAGTCG,0.466,0.17,0.317,0.993,0.955,0.99,-0.0896,0.552,-0.101
TCATTTAGGTAAATGCTAGGTGAAAGTCCGATCT,0.541,0.116,0.0576,1.57,0.519,1.69,0.878,0.573,0.0956
TCTCGGAGGACACGTAAGGTCAGAGCTCGACATC,4.02,3.53,3.84,1.11,2.47,4.72,4.18,2.69,1.25
TAGCCTAGGTCATTGGGCCAGTATCGTACGCATC,2.91,3.85,4,1.73,2.84,2.87,1.01,2.37,1.43
CCGACTGGGGGAGAAAGGTTACCATACCATCCGG,2.12,2.37,1.74,-0.115,2.39,1.84,0.416,1.42,0.562
GCGACTGGGGCATCAGCAGGTTACGATAACTTAA,0.928,0.837,0.545,-0.13,0.313,0.816,-0.273,0.0769,-0.435
CGAACTAGGTCAGAACGGGACAGTGAAGGATGAT,1.83,2.2,2.96,0.435,1.15,2.84,-0.119,0.281,-0.321
TCTAGTTGGGCACGGAGGTCACACACGACGGGTA,4.1,4.07,3.83,0.548,4.43,3.34,1.83,4.08,2.63
